PubChem BioAssay (NCATS)
Records with an inconclusive call do not appear. A call without a number means that no potency is given here. Unmarked numbers belong to inactive results. Calls of active or inactive are those of the source. Calls follow the shape of the dose curve; as a rule, active = well fitted curve in the direction sought with a large enough effect; inconclusive = small, poorly fitted or top-dose-only effect, or another doubt; inactive = no such curve, though single readings can be large; an effect the other way counts as inactive or inconclusive.

Assays:
[1] = molecular target: Cellular tumor antigen p53 (Homo sapiens) (UniProt P04637); assay: Primary qHTS for small molecule compounds that upregulate eGFP-tagged delta133p53alpha (in N-terminal) cells. (AID 2060322); details: NCI-H358 eGFP-delta133p53alpha fluorescence, 24 h; activation: active compounds read high; also: nearly all actives have a fitted effect of over 75% in size; also: potency is read from the fitted curve at half-maximal effect;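 as to activation: cells pre-induced with doxycycline then dosed without doxycycline; series mostly up to about 56 µM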
Chain of Cellular tumor antigen p53 (Homo sapiens) (P04637 whole entry, looked up): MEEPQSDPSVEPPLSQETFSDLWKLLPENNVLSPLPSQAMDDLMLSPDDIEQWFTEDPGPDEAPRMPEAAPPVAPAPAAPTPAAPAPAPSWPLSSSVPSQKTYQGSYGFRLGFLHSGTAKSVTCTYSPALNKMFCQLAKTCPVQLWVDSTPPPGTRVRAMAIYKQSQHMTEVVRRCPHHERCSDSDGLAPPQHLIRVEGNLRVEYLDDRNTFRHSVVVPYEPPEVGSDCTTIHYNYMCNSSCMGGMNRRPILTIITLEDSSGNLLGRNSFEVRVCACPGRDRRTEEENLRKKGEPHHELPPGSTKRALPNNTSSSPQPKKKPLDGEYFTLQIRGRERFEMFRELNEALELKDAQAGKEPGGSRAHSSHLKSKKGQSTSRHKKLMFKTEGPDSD
In short: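 NCI-H358 cells pre-induced 24 h with 10 ng/ml doxycycline for eGFP-delta133p53alpha, plated dox-free and exposed 24 h at 37C to titrated compounds. Fixed, Hoechst-stained; gated GFP peak intensity by laser scanning cytometry, normalized to DMSO (0%) and 57.5 uM 5-azacytidine (100%).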

[2] = molecular target: Aldehyde dehydrogenase, mitochondrial (Homo sapiens) (UniProt P05091); assay: qHTS for Inhibitors of the Aldehyde Dehydrogenase Family (ALDH2) Primary screen (AID 2061308); also: nearly all actives have a fitted effect of over 55% in size
[3] = molecular target: Retinal dehydrogenase 2 (Homo sapiens) (UniProt O94788); assay: qHTS for Inhibitors of the Aldehyde Dehydrogenase Family (ALDH1A2) Confirmation screens (AID 2061314); also: nearly all actives have a fitted effect of over 65% in size
[4] = molecular target: Retinaldehyde dehydrogenase 3 (Homo sapiens) (UniProt P47895); assay: qHTS for Inhibitors of the Aldehyde Dehydrogenase Family (ALDH1A3) Primary screen (AID 2061315)

SMILES	activation [1] [%]	Potency [2]	Potency [3]	Potency [4]	Potency [1]
CC1(C)CC[C@]2(C(=O)O[C@@H]3O[C@H](CO)[C@@H](O)[C@H](O)[C@H]3O)CC[C@]3(C)C(=CCC4[C@@]5(C)C[C@@H](O)[C@H](O)[C@@](C)(CO)C5CC[C@]43C)C2[C@@H]1O (some centres undefined)	8.93	inactive	inactive	inactive	
Cc1ccc(N2CCN(S(=O)(=O)N3CCCCC3)CC2)c(C)c1	17.9	inactive		inactive	
CC1(C)CC2=C3C=CC4C5(C)CCC(O)C(C)(C)C5CCC4(C)C3(C)CCC2(C)C(O)C1 (centres undefined)	-8.04	inactive		inactive	
COC(=O)N1CCC(n2ncc3c(N4CCOCC4)nc(-c4ccc(NC(=O)Nc5ccc(CO)cc5)cc4)nc32)CC1		inactive		inactive	21.3 µM (active)
O=C(O)CC1CC(c2ccccc2)=NO1 (centres undefined)	16.3	inactive		inactive	
CC1CC(=O)C2=C(C1)C1OC1C1(O)C2C(=O)c2cccc(O)c2C1O (centres undefined)	4.58	inactive		inactive	
CN1CCN(C(=O)c2ccc(Nc3nccc(-c4cccs4)n3)cc2Cl)CC1		inactive		inactive	30.1 µM (active)
CC1NC(=O)C(Cc2c[nH]c3ccccc23)NC1=O (centres undefined)	-13.7	inactive		inactive	
CC1(C)CCCC2(C)C(CO)C(CO)=CCC12 (centres undefined)	-3.82	inactive		inactive	
C=CC(C)(CCC=C(C)C)O[C@@H]1O[C@H](CO)[C@@H](O)[C@H](O)[C@H]1O (some centres undefined)	3.57	inactive		inactive	
CC(=O)OC[C@]12[C@H](OC(C)=O)C(=O)[C@@H]3[C@@H](O)[C@@]14O[C@@]3(C)COC(=O)c1cccnc1[C@@H](C)[C@H](C)C(=O)O[C@@H]([C@H](O)[C@@H]2OC(C)=O)[C@]4(C)O	-8.04	inactive		inactive	
